The source made the active and inactive calls. The call rests on the fitted dose curve; in most records, active means well fitted curve in the direction sought with a large enough effect in the repeat runs; inconclusive means weak or mixed curves; inactive means flat fitted curve, though single readings scatter.
Assay: qHTS assay to test for compound auto fluorescence at 535 nm (green) in HEK293 cell free culture (AID 720682)
Details: cell-free medium, green autofluorescence 485/535 nm, hits give high values; series mostly up to 91.3 µM; activity change: at the top concentration
Method in brief: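 Cell-free medium (DMEM, 10% FBS) receives compound or DMSO by pintool. Plate read directly at Ex 485/Em 535 nm. Signal converted to fluorescein equivalency.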
On the % scale 0 is the no-effect control and ±100 the full control effect.

SMILES | activity change | outcome
C=CCCCCCC | -0.0028% (inactive) | 
CC(=O)N(O)CCCCCNC(=O)CCC(=O)N(O)CCCCCNC(=O)CCC(=O)N(O)CCCCCN | 0.033% [at 18.6 µM] (inactive) | 
FC(F)(F)C(F)(F)C(F)(F)C(F)(F)C(F)(F)C(F)(F)CCI | 0.108% [at 46 µM] (inactive) | 
COCCOCCOCCOCCOC | 0.0139% (inactive) | 
CCCCCCCCCC(=O)OCC | 0.0833% (inactive) | 
Cc1ccc(C(=O)C(C)CN2CCCCC2)cc1 (stereo unspecified) |  | inactive
CCN(CCO)CCCC(C)Nc1ccnc2cc(Cl)ccc12 (stereo unspecified) | -0.0716% [at 46 µM] (inactive) | 
Cc1cc(CC(=O)O)c(C)n1-c1ccc(Cl)cc1 | -0.0386% [at 46 µM] (inactive) | 

Assay: qHTS assay to test for compound auto fluorescence at 590 nm (red) in HEK293 cell free culture (AID 720683)
Details: cell-free medium autofluorescence, Ex540/Em590 red; series mostly up to 91.3 µM; fluorescence, % of fluorescent control: at the top concentration
Method in brief: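 Red-channel autofluorescence of compounds in culture medium (DMEM, 10% FBS), no cells, measured at 540/590 nm. Rose Bengal sodium is the reference fluorophore for equivalence.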

SMILES | fluorescence, % of fluorescent control | outcome
C=C(C)C(=O)OC(C)C | -0.173% (inactive) | 
OCC1CC2CC1C1CCC(CO)C21 (stereo unspecified) | 0.0169% (inactive) | 
CCCCCCCCN(C)C | 0.0011% (inactive) | 
CC[C@H](C)[C@H](N)C(=O)O | -0.0058% [at 46 µM] (inactive) | 
CCN(CC)CCc1nc(-c2ccccc2)no1 | -0.0001% [at 18.6 µM] (inactive) | 
CCCCCCCCCCCCCCCC(=O)OC/C=C(C)/C=C/C=C(C)/C=C/C1=C(C)CCCC1(C)C |  | inactive
CCOC(=O)CC(=O)c1cc(F)c(Cl)nc1Cl | -0.289% [at 95.7 µM] (inactive) | 
CC(=O)O[C@H]1C[C@@H]2CC[C@@H]3[C@H](CC[C@@]4(C)[C@H]3C[C@H]([N+]3(C)CCCCC3)[C@@H]4OC(C)=O)[C@@]2(C)C[C@@H]1N1CCCCC1 | -0.365% [at 46 µM] (inactive) | 
Cc1ccc(C)o1 | 0.331% (inactive) | 
CC(C)CCCC(C)CCO (stereo unspecified) | -0.536% (inactive) | 
COc1ccc2[nH]c(S(=O)Cc3ncc(C)c(OC)c3C)nc2n1 (stereo unspecified) | -0.44% [at 46 µM] (inactive) | 
NC(=S)N/N=C/c1cccnc1 | 0.117% [at 46 µM] (inactive) | 
CC(C)c1ccccc1C(C)C | 0.1% (inactive) | 
NCc1ccccc1 | -0.875% (inactive) | 
CC(C)(C)c1ccc(S)cc1 | 0.131% (inactive) | 
CNS(=O)(=O)Cc1ccc2[nH]cc(CCN(C)C)c2c1 | 0.0729% [at 46 µM] (inactive) | 
COc1ccccc1OC(=O)Oc1ccccc1OC | -0.0386% [at 46 µM] (inactive) | 
Cc1c(Cn2ccnc2)c2ccccc2n1CCC(=O)O | -0.235% [at 46 µM] (inactive) | 
O=[N+]([O-])c1cc[n+]([O-])cc1 | -0.513% (inactive) | 

SMILES | fluorescence, % of fluorescent control | outcome
CCOc1cc(OCC)c(C(=O)CCC(=O)O)cc1OCC | -0.3% [at 46 µM] (inactive) | 
O=S(=O)(O)c1ccc(O)c2ncccc12 | -0.0875% (inactive) | 
CC[C@]12CCCN3CCc4c(n(c5ccccc45)C(=O)C1)[C@@H]32 | -0.702% [at 18.6 µM] (inactive) | 
CC(C)(C)C(=O)OCOP(=O)(COCCn1cnc2c(N)ncnc21)OCOC(=O)C(C)(C)C | -0.0482% [at 46 µM] (inactive) | 
N#CCc1cccc(C(F)(F)F)c1 | 0.0041% (inactive) | 
O=C=NC1CCC(CC2CCC(N=C=O)CC2)CC1 (stereo unspecified) | 0.357% (inactive) | 
Cc1cc(NC(=O)C(=O)O)cc(C)c1Oc1ccc(O)c2c1CCC2 | -0.0803% (inactive) | 
CC(C)CC=O | -0.238% (inactive) | 
Nc1ccc(C(=O)Nc2ccccc2N)cc1 | 0.638% [at 46 µM] (inactive) | 
O=c1c2ccccc2nnn1CCl | 0.295% (inactive) | 
Cc1ccc(C(C)c2ccc(C)c(C)c2)cc1C | 0.0622% (inactive) | 
C=CCCCCCC | 0.0291% (inactive) | 
CC(=O)N(O)CCCCCNC(=O)CCC(=O)N(O)CCCCCNC(=O)CCC(=O)N(O)CCCCCN | -0.0386% [at 18.6 µM] (inactive) | 
FC(F)(F)C(F)(F)C(F)(F)C(F)(F)C(F)(F)C(F)(F)CCI | 0.246% [at 46 µM] (inactive) | 
COCCOCCOCCOCCOC | -0.29% (inactive) | 
CCCCCCCCCC(=O)OCC | 0.458% (inactive) | 
Cc1ccc(C(=O)C(C)CN2CCCCC2)cc1 (stereo unspecified) |  | inactive
CCN(CCO)CCCC(C)Nc1ccnc2cc(Cl)ccc12 (stereo unspecified) | -0.0208% [at 46 µM] (inactive) | 
Cc1cc(CC(=O)O)c(C)n1-c1ccc(Cl)cc1 | 0.852% [at 46 µM] (inactive) | 

— PubChem BioAssay (Tox21)
